# Source: PubChem (several laboratories)
# VLA-4 inh: inhibition in a human VLA-4 binding assay | AID 2557 | VLA-4 expressing cells, ligand binding flow cytometry | hit rate 0.2% among 330,000 | inhibition, % (about 7 µM as worked out from the volumes in the protocol) | P13612; in the data active = inhibition above about 50%
# SUMO Mot1 rescue: inhibitors of SUMOylation pathway: yeast Mot1-301 growth rescue. S. cerevisiae Mot1-301 growth rescue, ATP luminescence, 38.5C; percent above DMSO median, 100 means doubled. growth rescue, % at 18.8 µM. hit rate 1% among 320,000. AID 2716;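 active = every valid replicate shows activation above 250% relative to neutral control wells; inactive = the rest, any valid replicate at or below 250%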
# AHR activator: activates the human aryl hydrocarbon receptor; activation, % at 5 µM; hit rate 2.5% among 320,000; AID 2796; AHR-responsive luciferase reporter cells, luminescence; P35869; in the data active = activation above about 47%
# Efflux pump inh: inhibitors of Candida antifungal efflux pumps expressed in yeast; S. cerevisiae Candida pump triplex, Nile Red efflux; inhibition, % at 10 µM; hit rate 0.44% among 330,000; AID 485275;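 active = plate passing quality check with inhibition over a set limit, or well fluorescence over plate mean plus 4 SD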;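 note: Nile Red retained in pooled yeast measured as flow cytometry median fluorescence; higher means more Nile Red kept so more efflux inhibition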
# Bfl-1 A1 inh: inhibitors of the anti-apoptotic protein A1, read as caspase activation; AID 2462; hit rate 0.066% among 330,000; MEF A1-2A-BIM cells, Caspase-Glo 3/7 luminescence, 3 h; percent of clofoctol response, vehicle zero; caspase activation, % (no concentration beside the values);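 active = over half of replicate activation scores above 10%, or exactly half above 10 with the replicate mean above 10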
# ALR inh: human ALR oxidase inhibition via reduced H2O2. purified ALR, DTT oxidation, H2O2 HRP-luminol luminescence. P55789. inhibition, % (concentration not given with the values). hit rate 3.8% among 290,000;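 active = mean replicate inhibition above about 79%, with every replicate also reaching it, limit read from the data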
# Target sequence (P55789 whole entry, looked up): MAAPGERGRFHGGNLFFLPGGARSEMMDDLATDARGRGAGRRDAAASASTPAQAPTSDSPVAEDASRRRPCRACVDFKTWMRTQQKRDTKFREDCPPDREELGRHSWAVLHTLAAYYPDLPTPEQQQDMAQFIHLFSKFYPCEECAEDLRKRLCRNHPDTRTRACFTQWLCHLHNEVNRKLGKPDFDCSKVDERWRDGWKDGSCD
# Numbers stand for hits; n = inactive; x = no result given. The list is not random: actives were taken first. Their share in the collection is about 7.2%.
SMILES,VLA-4 inh,SUMO Mot1 rescue,AHR activator,Efflux pump inh,Bfl-1 A1 inh,ALR inh
COc1ccc(CCC(C)Nc2cccc(C)c2)cc1 (centres undefined),n,n,n,n,n,99.0
Cc1c(C(=O)N(C)C)c2cc(Cl)ccc2n1O,n,n,n,n,n,98
CCOc1ccc(C(=O)Nc2cccc3cccnc23)cc1,n,n,52,n,n,n
O=C(CSc1nnc(SCc2cccc3ccccc23)s1)N/N=C/c1c[nH]c2ccccc12,n,n,47,n,n,x
O=C(O)c1ccccc1SC1CC(=O)N(c2ccc3c(c2)OCO3)C1=O (centres undefined),n,n,n,n,n,n
COc1cccc(NC(=O)COC(=O)C2CC(=O)N(c3ccc(C)cc3)C2)c1 (centres undefined),n,x,n,n,x,x
CC(C)Cc1nc(C(N)=O)c2[nH]c(=O)n(-c3ccc(F)cc3)c2n1,n,n,n,n,n,n
O=C(Nc1cccc(Cl)c1)NC1CCS(=O)(=O)C1 (centres undefined),n,n,n,n,n,n
S=c1[nH]nc(Cc2n[nH]c(=S)n2-c2ccccc2)n1-c1ccccc1,n,n,n,n,n,93
O=C(CCN1CCc2ccccc2C1)c1ccc2c(c1)OCCO2,n,n,n,n,n,97.8
Clc1ccc(C2=Nn3c(nnc3-c3cccs3)SC2)cc1,n,n,n,n,n,n
Cc1cc(C)n2nc(C(=O)OCC(=O)Nc3ccc(C)c(S(=O)(=O)N4CCOCC4)c3)nc2n1,n,n,n,n,n,n
Cc1n[nH]c(=S)n1-c1ccc(Cl)cc1,n,n,n,n,n,89.1
O=C(Nc1ccc(Nc2ccccc2)cc1)c1cc([N+](=O)[O-])ccc1Cl,n,n,n,n,n,n
COC(=O)c1ccc(NC(=O)CN2CCN(c3ccccc3)CC2)cc1,n,n,n,n,n,91.8
O=C1CCc2cc(S(=O)(=O)NC(Cc3ccccc3)C(=O)NC3CCCCC3)ccc2N1 (centres undefined),n,n,n,n,n,n
Cn1cc(SCC(=O)Nc2ccc3c(c2)OCO3)c2ccccc21,n,n,n,n,n,n
COc1ccccc1N1CCN(CCC(=O)Nc2ccc(F)cc2)CC1,n,n,n,n,n,n
CC1(C(=O)NCc2ccc(F)cc2)Oc2ccccc2NC1=O (centres undefined),n,n,n,n,n,x
O=C(N/C(=C\c1ccccc1)C(=O)N1CCN(CCO)CC1)c1ccccc1,n,n,n,n,n,n
C=CCn1c(C)cc(C(=O)COC(=O)c2ccc3c(c2)NC(=O)CS3)c1C,n,n,n,n,n,98.2
N#C/C(=C\c1ccc(C(=O)O)cc1)S(=O)(=O)c1cc(Br)ccc1Br,n,n,n,n,n,92
COC(=O)COc1ccc(S(=O)(=O)NCc2ccco2)cc1Cl,n,n,n,n,n,n
Cc1ccc(/C=N/Nc2nc(Cl)c(Cl)cc2Cl)s1,n,n,54,n,n,n
O=C(Nc1nc(-c2ccccn2)cs1)C1CC(=O)N(c2ccc3c(c2)OCCO3)C1 (centres undefined),n,n,n,n,n,n
SMILES,VLA-4 inh,SUMO Mot1 rescue,AHR activator,Efflux pump inh,Bfl-1 A1 inh,ALR inh
Cc1ccc2nc(N(CCN3CCOCC3)C(=O)CCS(=O)(=O)c3ccccc3)sc2c1,n,n,n,n,n,n
CCc1ccc(OC(C)C(=O)Nc2ccc(S(=O)(=O)Nc3nccs3)cc2)cc1 (centres undefined),n,n,n,n,n,x
Cn1cnnc1SCC(=O)c1cccc([N+](=O)[O-])c1,n,x,n,n,n,83.0
O=C(c1ccc2c(c1)OCO2)N1CCN(c2ccc(F)cc2)CC1,n,n,n,n,n,96.7
CCN(CCNC(=O)C1CCCN(Cc2nc(-c3ccc(OC)cc3)oc2C)C1)c1ccccc1 (centres undefined),n,n,n,n,n,96
C[n+]1c(/C=C/c2ccc(O)cc2)ccc2ccccc21,n,n,n,n,n,99
Cc1ccc(C)c(NC(=O)Cn2c([N+](=O)[O-])cnc2C)c1,n,n,n,n,n,n
Cc1ccn2c(NC3CCCCC3)c(C(C)C)nc2c1,n,n,n,n,n,99
Cc1ccc(C(=O)NC2CCN(CC(=O)Nc3ccccc3Cl)CC2)cc1,n,n,n,n,n,n
O=C(O)Cn1cc(/C=N/Nc2ccc([N+](=O)[O-])cn2)c2ccccc21,n,n,x,n,n,99
CCC(CO)[n+]1c(C)cc(/C=C2\Sc3ccccc3N2Cc2ccccc2)cc1C (centres undefined),n,n,n,n,n,98.2
COc1ccc(OC[C@@H](O)CNC(=O)c2cccc3c2C(=O)c2ccc(Cl)cc2S3(=O)=O)cc1,n,n,n,n,n,n
CCOC(=O)/C(C#N)=C\C1=C(N2CCCC2)CC(C)(C)OC1,n,n,n,n,n,n
